According to PubChem BioAssay (EPA / NIEHS):
“And” between values parts separate entries of the source, which are not always exact repeats. Equal entries are not always repeated. Some structures have more than one record in an assay (separate samples or runs), and their calls can disagree. The source made the active and inactive calls. The calls were made as follows: active = hit-call score of the fitted dose curve at least 0.9, where 1 is the maximum; inactive = score below 0.9.

Experiments:
[1] = read-out: Thrombomodulin, THBD (gene 7056); assay: BSK_CASM3C_Thrombomodulin: BioMAP Diversity Plus: CASM3C Assay for Thrombomodulin Biomarker Activity (AID 2283051); conditions: primary human coronary artery smooth muscle cells; actives raise or lower the signal;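 also: thrombomodulin protein level measured by ELISA 24 h after dosing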
[2] = read-out: Tissue Factor, F3 (gene 2152); assay: BSK_CASM3C_TissueFactor: BioMAP Diversity Plus: CASM3C Assay for Tissue Factor Biomarker Activity (AID 2283052); conditions: primary human coronary artery smooth muscle cells; actives raise or lower the signal;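 also: cell surface tissue factor protein level read by ELISA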
[3] = read-out: Interferon-gamma inducible Protein 10 (IP10), CXCL10 (gene 3627); assay: BSK_hDFCGF_IP10: BioMAP Diversity Plus: hDFCGF Assay for Interferon-gamma inducible Protein 10 (IP10) Biomarker Activity (AID 2283053); conditions: primary human foreskin fibroblasts; actives raise or lower the signal
Outline: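 Primary foreskin fibroblasts, human; 24 h compound exposure; IP-10 by ELISA; bidirectional fit vs DMSO.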

[4] = read-out: Urokinase-type plasminogen activator receptor (uPAR), PLAUR (gene 5329); assay: BSK_CASM3C_uPAR: BioMAP Diversity Plus: CASM3C Assay for Urokinase-type plasminogen activator receptor (uPAR) Biomarker Activity (AID 2283054); conditions: primary human coronary artery smooth muscle cells; actives raise or lower the signal;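 also: cell-surface uPAR protein level quantified by ELISA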
[5] = read-out: Vascular cell adhesion molecule 1 (VCAM1), VCAM1 (gene 7412); assay: BSK_CASM3C_VCAM1: BioMAP Diversity Plus: CASM3C Assay for Vascular cell adhesion molecule 1 (VCAM1) Biomarker Activity (AID 2283055); conditions: primary human coronary artery smooth muscle cells; actives raise or lower the signal;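 also: VCAM-1 protein level quantified by ELISA on the cells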
[6] = read-out: Collagen III, COL3A1 (gene 1281); assay: BSK_hDFCGF_CollagenIII: BioMAP Diversity Plus: hDFCGF Assay for Collagen III Biomarker Activity (AID 2283056); conditions: primary human foreskin fibroblasts; actives raise or lower the signal
Outline: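 Human foreskin primary fibroblasts were exposed to test chemicals for 24 h, after which collagen III was quantified by ELISA. Activity was fitted bidirectionally against DMSO as negative control and baseline.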

[7] = read-out: Epidermal growth factor receptor (EGFR), EGFR (gene 1956); assay: BSK_hDFCGF_EGFR: BioMAP Diversity Plus: hDFCGF Assay for Epidermal growth factor receptor (EGFR) Biomarker Activity (AID 2283057); conditions: primary human foreskin fibroblasts; actives raise or lower the signal
Outline: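 hDFCGF system, primary human foreskin fibroblasts; compound 24 h; EGFR measured by ELISA; DMSO = negative control/baseline; bidirectional fitting.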

[8] = read-out: Interleukin-8 (IL8), CXCL8 (gene 3576); assay: BSK_hDFCGF_IL8: BioMAP Diversity Plus: hDFCGF Assay for Interleukin-8 (IL8) Biomarker Activity (AID 2283058); conditions: primary human foreskin fibroblasts; actives raise or lower the signal
Outline: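 hDFCGF human dermal fibroblasts; 24 h chemical exposure; IL-8 by ELISA; bidirectional curve fit vs DMSO baseline; gain or loss of signal scored.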

[9] = BSK_hDFCGF_Proliferation: Cell Proliferation Assessment in the BioMAP Diversity Plus: hDFCGF Assay (AID 2283059); conditions: primary human foreskin fibroblasts;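 also: curves fitted for both rise and fall of signal versus DMSO baseline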
Outline: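 This proliferation readout used SRB total-protein staining of human foreskin fibroblasts […], normalized to DMSO with bidirectional curve fitting.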

[10] = read-out: Macrophage colony-stimulating factor (MCSF), CSF1 (gene 1435); assay: BSK_hDFCGF_MCSF: BioMAP Diversity Plus: hDFCGF Assay for Macrophage colony-stimulating factor (MCSF) Biomarker Activity (AID 2283060); conditions: primary human foreskin fibroblasts; actives raise or lower the signal
Outline: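 Human foreskin primary fibroblasts were treated with test chemical for 24 h, and M-CSF was then measured by ELISA. Data were fitted bidirectionally against DMSO as the negative control and activity baseline.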

[11] = BSK_hDFCGF_SRB: Viability Assessment in the BioMAP Diversity Plus: hDFCGF Assay (AID 2283061); conditions: primary human foreskin fibroblasts;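 also: cells exposed to compound for 24 h before the read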
Outline: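 Human foreskin primary fibroblasts were treated with compound and assessed 24 h after dosing. Total protein was measured by sulforhodamine B staining (0.1% SRB after 10% TCA fixation, 560 nm read) as a cytotoxicity marker, with bidirectional fitting against DMSO baseline.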

[12] = read-out: TIMP metallopeptidase inhibitor 1 (TIMP1), TIMP1 (gene 7076); assay: BSK_hDFCGF_TIMP1: BioMAP Diversity Plus: hDFCGF Assay for TIMP metallopeptidase inhibitor 1 (TIMP1) Biomarker Activity (AID 2283062); conditions: primary human foreskin fibroblasts; actives raise or lower the signal
Outline: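 Primary human foreskin fibroblasts in the hDFCGF system were dosed with compound for 24 h, then TIMP-1 was measured by ELISA. Activity was fitted bidirectionally relative to DMSO control; parallel SRB staining assessed cytotoxicity.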

[13] = read-out: Monokine induced gamma interferon (MIG), CXCL9 (gene 4283); assay: BSK_hDFCGF_MIG: BioMAP Diversity Plus: hDFCGF Assay for Monokine induced gamma interferon (MIG) Biomarker Activity (AID 2283063); conditions: primary human foreskin fibroblasts; actives raise or lower the signal
Outline: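 ELISA read-out of MIG from primary human dermal fibroblasts 24 h post-dosing. Gain or loss of signal fitted bidirectionally, DMSO as baseline.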

[14] = read-out: Matrix Metallopeptidase 1 (MMP1), MMP1 (gene 4312); assay: BSK_hDFCGF_MMP1: BioMAP Diversity Plus: hDFCGF Assay for Matrix Metallopeptidase 1 (MMP1) Biomarker Activity (AID 2283064); conditions: primary human foreskin fibroblasts; actives raise or lower the signal
Outline: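 Primary human foreskin fibroblasts exposed to chemicals for 24 h; MMP1 measured by ELISA. Cytotoxicity tracked by SRB staining in parallel cultures; bidirectional fit relative to DMSO.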

[15] = read-out: Plasminogen activator inhibitor-1 (PAI1), SERPINE1 (gene 5054); assay: BSK_hDFCGF_PAI1: BioMAP Diversity Plus: hDFCGF Assay for Plasminogen activator inhibitor-1 (PAI1) Biomarker Activity (AID 2283066); conditions: primary human foreskin fibroblasts; actives raise or lower the signal
Outline: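 Primary dermal fibroblasts (human foreskin), hDFCGF system; compound 24 h; PAI-1 by ELISA; bidirectional fit vs DMSO control.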

[16] = read-out: Intercellular Adhesion Molecule 1 (ICAM1), ICAM1 (gene 3383); assay: BSK_KF3CT_ICAM1: BioMAP Diversity Plus: KF3CT Assay for Intercellular Adhesion Molecule 1 (ICAM1) Biomarker Activity (AID 2283067); conditions: primary human keratinocytes with fibroblasts; actives raise or lower the signal
Outline: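 Human keratinocyte plus foreskin fibroblast primary co-culture was exposed to chemical for 24 h. ICAM-1 was then quantified by ELISA, and the data were fit bidirectionally against DMSO as the negative control and baseline.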

[17] = read-out: Interferon-gamma inducible Protein 10 (IP10), CXCL10 (gene 3627); assay: BSK_KF3CT_IP10: BioMAP Diversity Plus: KF3CT Assay for Interferon-gamma inducible Protein 10 (IP10) Biomarker Activity (AID 2283068); conditions: primary human keratinocytes with fibroblasts; actives raise or lower the signal
Outline: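 Signal is secreted/surface IP-10 by ELISA in a human primary skin co-culture of keratinocytes and foreskin fibroblasts, taken 24 h post-dosing; DMSO served as negative control.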

[18] = BSK_KF3CT_SRB: Viability Assessment in the BioMAP Diversity Plus: KF3CT Assay (AID 2283069); conditions: primary human keratinocytes with fibroblasts;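 also: fitted for both signal gain and loss against DMSO baseline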
Outline: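 Human keratinocyte and foreskin fibroblast co-culture exposed to chemical for 24 h. Total protein measured in parallel cultures by 0.1% sulforhodamine B staining after 10% TCA fixation, read at 560 nm; bidirectional fit relative to DMSO.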

[19] = read-out: Interleukin-1 alpha (IL1a), IL1A (gene 3552); assay: BSK_KF3CT_IL1a: BioMAP Diversity Plus: KF3CT Assay for Interleukin-1 alpha (IL1a) Biomarker Activity (AID 2283070); conditions: primary human keratinocytes with fibroblasts; actives raise or lower the signal
Outline: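 Primary human keratinocyte plus foreskin fibroblast co-culture, dosed and measured at 24 h in 96-well plates. IL-1a level quantified by ELISA; bidirectional fit relative to DMSO.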

[20] = read-out: Vascular cell adhesion molecule 1 (VCAM1), VCAM1 (gene 7412); assay: BSK_hDFCGF_VCAM1: BioMAP Diversity Plus: hDFCGF Assay for Vascular cell adhesion molecule 1 (VCAM1) Biomarker Activity (AID 2283065); conditions: primary human foreskin fibroblasts; actives raise or lower the signal;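 also: VCAM-1 protein level quantified by ELISA after 24 h chemical exposure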
Outline: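 Primary human foreskin fibroblasts (hDFCGF system) were dosed with chemical and VCAM-1 was measured by ELISA 24 h later. Bidirectional curve fitting used DMSO as negative control and activity baseline.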

Measured: AC50

c1ccc(OCCOc2ccccc2)cc1
active: [11] 0.15 µM | [19] 2.45 µM
inactive: [1] | [2] | [3] | [4] | [5] | [6] | [7] | [8] | [9] | [10] | [11] | [12] | [13] | [14] | [15] | [16] | [17] | [18] | [19]

CC/C(=C(\c1ccccc1)c1ccc(OCCN(C)C)cc1)c1ccccc1
active: [1] 4.85 µM | [2] 13.7 µM | [3] 8.93 µM and 7.96 µM | [4] 25.9 µM and 14.2 µM | [5] 29 µM and 16.1 µM | [6] 9.76 µM and 7.96 µM | [8] 9.19 µM and 7.91 µM | [9] 5.05 µM and 314 nM | [10] 7.77 µM and 7.23 µM | [11] 6.75 µM and 6.55 µM | [12] 8.65 µM and 11.5 µM | [13] 9.37 µM and 11 µM | [14] 10.1 µM and 11.1 µM | [15] 7.69 µM and 7.18 µM | [16] 9.03 µM and 8.65 µM | [17] 10.1 µM and 7.37 µM | [18] 6.49 µM and 9.44 µM | [19] 8.27 µM and 11.2 µM
inactive: [1] | [2] | [7]

CCCO[Si](OCCC)(OCCC)OCCC
active: [9] 31.1 µM and 25.8 µM
not listed: [20]
inactive: all other assays above

C=C(F)C(=O)OC(C(F)(F)F)C(F)(F)F
inactive: [1] | [2] | [3] | [4] | [5] | [6] | [7] | [8] | [9] | [10] | [11] | [12] | [13] | [14] | [15] | [16] | [17] | [18] | [19]
active: [11] 38.2 µM

CCCCCCCCCCCCS
active: [3] 11.3 µM | [4] 30.3 µM | [5] 6.76 µM | [6] 7.78 µM | [8] 20 µM | [9] 3.2 µM | [10] 9.73 µM | [11] 11.7 µM | [12] 8.95 µM | [13] 17 µM | [14] 10.2 µM | [15] 10.8 µM | [18] 32.9 µM | [19] 20 µM
inactive: [1] | [2] | [7] | [16] | [17]

C=CC(=O)OCC(CO)(COC(=O)C=C)COC(=O)C=C
active: [1] 4.58 µM | [2] 1.25 µM | [3] 0.016 µM | [4] 0.501 µM | [5] 0.206 µM | [6] 0.016 µM | [8] 3.97 µM | [9] 0.016 µM | [10] 0.0377 µM | [11] 0.0163 µM | [12] 0.016 µM | [13] 0.0177 µM | [14] 0.146 µM | [20] 26.3 nM | [15] 0.0266 µM | [16] 682 nM | [17] 1.08 µM | [18] 0.592 µM | [19] 0.517 µM
inactive: [7]

CC(C)(C)c1cccc(O)c1
not listed: [20]
inactive: all other assays above

CCCCCCCCCC(=O)OCC
active: [2] 30.4 µM | [4] 31.1 µM | [5] 31.1 µM | [6] 31.5 µM | [9] 13.7 µM | [10] 30.2 µM | [15] 31.4 µM
not listed: [20]
inactive: all other assays above

CC(=O)OC(C)(C)C1CC=C(C)CC1 (stereo not given)
active: [4] 31.7 µM | [5] 34.8 µM | [9] 18.5 µM | [11] 36.7 µM | [15] 23.6 µM
not listed: [20]
inactive: all other assays above

CC1=CC(C)C(C=O)C(C)C1 (stereo not given) (tested in a mixture with another compound)
not listed: [20]
inactive: all other assays above

Nc1ccc(N)c([N+](=O)[O-])c1
active: [2] 0.037 µM | [9] 13.4 µM
not listed: [20]
inactive: all other assays above
